Measurements reported in publication PMC4552634, “A New Set of Chemical Starting Points with Plasmodium falciparum Transmission-Blocking Potential for Antimalarial Drug Discovery” (PLoS ONE, 2015).
About 3,200 (25%) of roughly 13,000 compounds showed an effect of 50% or more. The list shows a part of the results.

Tested on: P. falciparum stage V gametocytes
Set-up: BacTiter-Glo ATP luminescence viability of purified stage V gametocytes in 384-well plates, per cent inhibition versus DMSO
Settings: 48 h, 5 µM; inhibitor

Compound	% Inhibition
O=C(NCCN1CCCCC1)c1cccc(Nc2nccc(Nc3ccc(Oc4ccccc4)cc3)n2)c1 [TCMDC-138603]	19.36%
CC(C)C[C@H]1c2[nH]c3ccc(Cl)cc3c2CCN1C(=O)CCc1ccccc1 [TCMDC-135179]	1.219%
CC[C@H](C)CNC(=O)c1cncc(-c2cccc(CN(C)C3CCN(C)CC3)c2)c1 [TCMDC-134225]	17.67%
N#Cc1cc(C(=O)Nc2ccccc2)c(N)nc1SCC(=O)Nc1ccc(Br)cc1 [TCMDC-124873]	-53.64%
COc1ccccc1CNC(=O)c1cc(OC)c(OC)cc1NC(=O)c1cccs1 [TCMDC-125022]	22.04%
O=C(Nc1ccc2ccccc2c1)c1ccc(CN2CCC(Cc3ccccc3)CC2)cc1 [TCMDC-123818]	92.78%
O=c1cc(NCCC(CNCCc2ccccc2)NCc2cc(Br)cc(Br)c2)[nH]c2ccccc12 (stereo not drawn) [TCMDC-140344]	98.47%
CN1CCN(CC(=O)Nc2ccc(-c3cccc(-c4nc5ccc(F)cc5[nH]4)c3)cc2)CC1 [TCMDC-136973]	-61.95%
COc1ccc2nccc([C@@H](O)CN3CCC(NC(=O)Cc4cccc5c(Br)cccc45)CC3)c2c1 [TCMDC-141111]	22.03%
Cc1nc(-c2ccc(-c3ccc(C(=O)Nc4ccc5c(c4)C4(CCNCC4)CO5)cc3)c(C)c2)no1 [TCMDC-138993]	45.43%
Cc1ccc(O)c(-c2cc(C(=O)Nc3ccc(S(=O)(=O)N4CCCC(C)C4)cc3)[nH]n2)c1 (centres unmarked) [TCMDC-125202]	-32.7%
CC(C)Cn1cc(C2CCN(CCN3CCC(CNC(=O)c4ccc(-c5ccc(C#N)cc5)cc4)CC3)CC2)c2ccccc21 [TCMDC-138849]	100.8%
COc1ccc(Nc2nc(N/N=C/c3cc(Br)ccc3O)nc(Nc3ccc([N+](=O)[O-])cc3)n2)cc1 [TCMDC-124182]	30.94%
CN1CCN(c2ccnc3cc4c(cc23)N(C(=O)Nc2ccc(-c3ccncc3)c3ccccc23)CC4)CC1 [TCMDC-139371]	4.895%
NCCNS(=O)(=O)c1ccc(-c2ccnc3[nH]c(-c4ccncc4)cc23)cc1 [TCMDC-133364]	20.68%
CN(Cc1cccc(O)c1)C1CCN(c2cc(NC(=O)c3cccc(F)c3)ccn2)CC1 [TCMDC-134962]	-30.72%
N#CN1CC[C@H](CS(=O)(=O)c2cccc(Br)c2)C1 [TCMDC-133806]	9.818%
O=C(N/C=N/c1cc([N+](=O)[O-])c(-c2ccncc2)n1-c1ccccc1)c1cccc(O)c1 [TCMDC-125648]	-19.59%
O=C(Nc1cccc(-c2ccc(-c3nc4ccccc4[nH]3)cc2)c1)Nc1ccc2c(c1)OCO2 [TCMDC-133164]	-3.868%
Cc1ccc(Cl)cc1NC(=O)c1c(-c2ccccc2Cl)noc1C [TCMDC-124175]	-15.67%
O=C(Nc1cc(Cl)ccc1O)c1cnn2c(C(F)(F)F)cc(-c3cccs3)nc12 [TCMDC-125807]	-56.02%
CC(C)(C)c1nn(-c2ccc(Cl)cc2)c2[nH]c(=O)c(CNCc3cccs3)cc12 [TCMDC-123908]	55.18%
COc1ccc(C(=O)NCCCCN2CCC(c3ccc4c(c3OC)CCCC4)CC2)cc1-c1ccc(C(F)(F)F)cc1 [TCMDC-138700]	-81.5%

Compound	% Inhibition
CC(C)CC1c2[nH]c3ccccc3c2CCN1C(=O)CCc1ccccc1 (stereo not drawn) [TCMDC-123996]	-45.79%
COc1ccc(CNCc2cccc(-c3cccc(-c4nc5ccccc5[nH]4)c3)c2)cc1 [TCMDC-132716]	-25.62%
CO/C(=C\C=C\c1cc2cc(Cl)c(Cl)cc2[nH]1)C(=O)N[C@H]1CN2CCC1CC2 [TCMDC-139095]	-57.18%
O=C(Nc1ccc(N2CCN(Cc3c[nH]c4cc(F)ccc34)CC2)cc1)c1ccccc1-c1ccc(C(F)(F)F)cc1 [TCMDC-138521]	1.427%
COc1ccccc1C1CCN(Cc2csc(NC(=O)c3ccc(-c4ccc(C(F)(F)F)cc4)cc3)n2)CC1 [TCMDC-138781]	-44.16%
Cc1ccccc1C1CCN(C2CCC(NC(=O)c3ccc(-c4cccs4)s3)CC2)CC1 (stereo not drawn) [TCMDC-134105]	-3.744%
CC1(C)N=C(N)N=C(N)N1OCc1cc(Cl)c(CON2C(N)=NC(N)=NC2(C)C)cc1Cl [TCMDC-131624]	88.84%
O=C(Nc1ccc(-c2nc3ccccc3[nH]2)cc1)c1cnc(Cl)c(Cl)c1 [TCMDC-125109]	-47.86%
Cc1ccc(CN2CCN(c3cc4c(cc3Cl)CCN4C(=O)Cc3ccc(NC(=O)c4ccc(C(F)(F)F)cc4)cc3)CC2)cc1 [TCMDC-139509]	28.44%
O=C(Nc1cc(Cl)cc(Cl)c1)N[C@H]1CCN(CCCCCNC(=O)C2CC2c2ccc(Cl)c(Cl)c2)C1 (stereo partly drawn) [TCMDC-136273]	86.02%
O=C(Nc1cc(Cl)ccc1-n1cncn1)C1(c2ccccc2)CC1 [TCMDC-125455]	2.448%
COCCN1CCC(N(CC2(O)CCN(c3ccc(C(F)(F)F)cc3)CC2)C(=O)Cn2c(SCc3cccc(F)c3F)cc(=O)c3ccccc32)CC1 [TCMDC-141629]	101.7%
COc1cc(C)c(NC(=O)c2cccc3c(=O)c(C)c(-c4ccccc4)oc23)cc1OC [TCMDC-125261]	-26.52%
CC(C)(CNCc1cccc(Oc2ccccc2)c1)c1nc(-c2ccc(Cl)c(O)c2)c(-c2ccnc(N)n2)[nH]1 [TCMDC-141167]	23.98%
Cc1[nH]c(C)c(-c2cccc(-c3ccc(OC(F)(F)F)cc3)c2)c(=O)c1Br [TCMDC-135303]	76.13%
Cc1cccc2[nH]c(-c3cccc(-c4ccc(NC(=O)C(C)CN(C)C)cc4)c3)nc12 (centres unmarked) [TCMDC-137111]	95.4%
Cc1ccc(C)c(Cn2ccc3nc(N)nc(N)c32)c1 [TCMDC-137330]	9.396%
Cc1cc(NCCCCCCN)nc(Nc2ccc(Cl)cc2)n1 [TCMDC-138191]	54.5%
CCC1N=C(N)N=C(N)N1OCc1cccc2ccccc12 (centres unmarked) [TCMDC-131592]	22.21%
Cn1nc(-c2ccc(NC(=O)Nc3cc(C(F)(F)F)ccc3F)cc2)c2cnc(NCCc3cnc[nH]3)nc21 [TCMDC-141621]	12.4%
CC(=O)N[C@H](C(=O)Nc1cccc(-c2ccc(-c3nc4cccc(C)c4[nH]3)s2)c1)C(C)C [TCMDC-136855]	31.89%
CN(C)c1ccc(C=Cc2nc(=O)c3ccccc3o2)cc1 [TCMDC-123870]	44.95%
CN1CCC[C@H]1COc1ccc(CN2CC[C@H](NC(=O)c3ccc(Cl)c(Cl)c3)C2)cc1Br [TCMDC-140285]	31.25%

Compound	% Inhibition
c1ccc2c(NCCCCCCNc3ccnc4ccccc34)ccnc2c1 [TCMDC-137913]	91.15%
Cc1ccc(C2=NNC3(S2)C(=O)N(C)c2ccccc23)cc1 (centres unmarked) [TCMDC-123863]	24.25%
COc1ccc2nccc(N3CCN(CCNCc4ccc5c(n4)NC(=O)CO5)CC3)c2n1 [TCMDC-141968]	1.504%
Cc1cccc(-c2cccc3c(NC(=O)N4CCc5cc6nccc(N7CCN8CCC[C@H]8C7)c6cc54)cccc23)n1 [TCMDC-140053]	-32.82%
Cc1cccc(NC(c2cccs2)c2c(NC(=O)c3ccccc3)sc(C)c2C)n1 (stereo not drawn) [TCMDC-124747]	-63.38%
O=C(/C=C/c1ccc(Cl)c(Cl)c1)NC1CCC(CN2CCC(c3c[nH]c4ccccc34)CC2)CC1 (centres unmarked) [TCMDC-139447]	56.58%
Cc1[nH]c(C)c(-c2ccc(Br)cc2)c(=O)c1Br [TCMDC-137537]	28.95%
O=C(Nc1cccnc1)c1ccc(-c2cc3ccncc3cc2OC2CCNCC2)s1 [TCMDC-134228]	62.63%
CN1CCN(c2ccnc3ccc(NC(=O)Cc4ccc(Br)c5ccccc45)cc23)CC1 [TCMDC-139254]	0.9853%
O=C(/C=C/c1c(Cl)cccc1Cl)NC1CCC(CN2CCC(Cc3cc4ccccc4[nH]3)CC2)CC1 (centres unmarked) [TCMDC-140233]	51.23%
Cc1ccc(NC(=O)c2ccc(CN3CCCN(Cc4cccc(O)c4)CC3)cc2)cc1C [TCMDC-136427]	11.16%
O=C(Nc1ccc2c(c1)OCO2)c1cc(-c2cccnc2)cnc1NCc1ccc2c(c1)OCO2 [TCMDC-136698]	-17.08%
O=C(N[C@@H](CC1CCCCC1)C(=O)NC1CCCCC1)c1ccc(O)c(-c2cccc(C(F)(F)F)c2)c1 [TCMDC-140810]	6.892%
COc1cc(Cc2cnc(N)nc2N)cc(OCc2cccc(C(=O)O)c2)c1OC [TCMDC-137888]	-0.7108%
N=c1n(Cc2ccc(Cl)cc2)c2ccccc2n1CC(O)c1ccc(Cl)c(Cl)c1 (centres unmarked) [TCMDC-123813]	91.34%
Cc1ccc(O)c(Nc2c3c(c(C#N)c4nc5ccccc5n24)CCC3)c1 [TCMDC-124227]	16.2%
O=S(=O)(c1ccc(NC(=S)NN=Cc2ccccn2)cc1)N1CCCCC1 [TCMDC-125787]	60.8%
Fc1cc(Cl)ccc1Nc1ccnc2cc(-c3ccc(CN4CCOCC4)o3)ccc12 [TCMDC-138393]	99.43%
COc1cccc(C(=O)Nc2nc3c(s2)CCN(Cc2ccccc2N2CCNCC2)CC3)c1.O=C(O)C(F)(F)F [TCMDC-134190]	63.98%
O=C(Cc1cnc[nH]1)Nc1cccc(-c2cccc(-c3nc4ccc(C(F)(F)F)cc4[nH]3)c2)c1 [TCMDC-136948]	-28.45%
O=C(Nc1ccccc1O)c1ccc(Oc2cccc(C(=O)Nc3ccccc3O)c2)cc1 [TCMDC-125220]	-89.02%
COc1ccc(-c2c(C(F)(F)F)nn(C)c2NC(=O)Nc2ccc(F)cc2F)cc1 [TCMDC-123775]	71.46%
